We go through 17 compounds from PubChem BioAssay (NCATS).

Results filed as inconclusive are left out. The source holds several records for some structures; these can differ, active in one and inactive in another. The source made the active and inactive calls. Calls follow the shape of the dose curve; as a rule, active = well fitted cell-killing curve with a large enough effect; inconclusive = small, poorly fitted or top-dose-only effect; inactive = flat fitted curve, though single readings scatter.
Potency is read from the fitted curve at half-maximal effect.

A short description of the assay: Cellular viability qHTS for adrenocortical cancer (ACC) cell line NCI-H295R (AID 1963990). Also: nearly all actives have a fitted effect of over 60% in size.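 As to activity change, negative = viability loss: 0% = DMSO only wells and -100% = full killing with cytotoxic reference compound.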 The following applies: CellTiter-Glo ATP luminescence, 48 h; series mostly up to 46.1 µM; activity change, negative = viability loss: at the top concentration. The method, boiled down:
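Luminescent ATP read-out (CellTiter-Glo, 20 min RT) after 48 h drug exposure of NCI-H295R cells; a titration up to 46 uM final. Data normalized to doxorubicin (100% inhibition) and DMSO (0%); 4-parameter fit gives IC50, max response.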
`O=c1[nH]c2ccccc2n1CCCN1CCC(n2c(=O)[nH]c3cc(Cl)ccc32)CC1`: the Potency was 16.4 µM (active) and inactive.
As to `COC1=C[C@@H]2[C@@H]3Cc4ccc(OC)c(O)c4[C@]2(CCN3C)CC1=O`, the “activity change, negative = viability loss” value is -2.42% (inactive).
On the same count and under the same terms, with `C#CC1(O)CCC2C3CCC4=CC(=O)CCC4(C)C3CCC21C` (configuration not stated) the figure was -3.75% (inactive).
As to `CN(C)[C@@H]1C(=O)C(C(N)=O)=C(O)[C@@]2(O)C(=O)C3=C(O)c4c(O)cccc4[C@@](C)(O)[C@H]3C[C@@H]12`, the Potency result was “inactive”.
For the compound `C[C@]12CCC(=O)C=C1CC[C@@H]1[C@H]3CC[C@](C)(O)[C@@]3(C)CC[C@@H]12`, the Potency is 28.2 µM (active).
In the case of `CC[C@@H](CO)NC(=O)[C@@H]1C=C2c3cccc4c3c(cn4C)C[C@H]2N(C)C1`, the “activity change, negative = viability loss” value was -6.07% (inactive).
As to `CC(C)(O)C(=O)Nc1ccc([N+](=O)[O-])c(C(F)(F)F)c1`, the “activity change, negative = viability loss” value was -1.75% (inactive).
For `Clc1ccccc1C(c1ccccc1)(c1ccccc1)n1cccn1`, the “activity change, negative = viability loss” value is -2.66% (inactive).
In the case of `Cc1cc(SCc2sc(-c3ccc(C(F)(F)F)c(F)c3)nc2C)ccc1OCC(=O)O`, the “activity change, negative = viability loss” value was -19.8% (inactive).
For `CC(C)[C@H]1C(=O)N[C@H](CO)Cc2c[nH]c3cccc(c23)N1C`, the “activity change, negative = viability loss” value is -24.6% [at 20 µM] (inactive).
Regarding `COc1ccc(C(=O)c2c(C)n(CCN3CCOCC3)c3ccccc23)cc1`, the Potency is 14.6 µM (active).
Turning to `CCN(CC)CCc1c[nH]c2ccccc12`, the “activity change, negative = viability loss” value is -11.2% [at 178 µM] (inactive).
For the compound `COC(=O)[C@@]12OC[C@]34[C@H]([C@@H](O)[C@@H]1O)[C@@]1(C)CC(=O)C(O)=C(C)[C@@H]1C[C@H]3OC(=O)[C@H](OC(=O)/C=C(\C)C(C)C)[C@@H]24`, the Potency is 12.6 µM (active).
With `CCOC(=O)Nc1ccc(NCc2ccc(F)cc2)cc1N`, the “activity change, negative = viability loss” value was 6.21% (inactive).
On to `Cn1cc(C2=C(c3cn(C4CCN(Cc5ccccn5)CC4)c4ccccc34)C(=O)NC2=O)c2ccccc21`, for which the Potency entry was “inactive”.
On to `CCc1c(C(=O)C(N)=O)c2c(OCC(=O)O)cccc2n1Cc1ccccc1`, for which the “activity change, negative = viability loss” value is -21.4% (inactive).
Still for that read-out and setting: with `CNC(=O)c1ccc(N2C(=S)N(c3ccc(C#N)c(C(F)(F)F)c3)C(=O)C23CCC3)cc1F` the figure was -34.2% (inactive).
